Measured values from PubChem BioAssay (EPA / NIEHS).
Calls of active or inactive are those of the source. How the source made its calls: active means hit-call score of the fitted dose curve at least 0.9, where 1 is the maximum; inactive means score below 0.9.

Key:
[1] = biological target: Nuclear respiratory factor 1 (Homo sapiens) (UniProt Q16656); assay: ATG_NRF1_CIS: Attagene CIS-FACTORIAL HepG2 Assay for human Nuclear Respiratory Factor 1 (NRF1) Orphan Gene (AID 2282987); conditions: HepG2 NRF1 cis-element reporter, Attagene multiplex; actives raise or lower the signal
How it was run: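 Multiplexed cis-reporter assay, HepG2 cells, 24 h treatment. Total RNA → oligo(dT) RT → PCR with reporter-specific primers → 6-FAM primer extension → HpaI cut → CE. Bidirectional fit vs DMSO.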

[2] = ATG_NFI_CIS: Attagene CIS-FACTORIAL HepG2 Assay for human Nuclear Factor I (NFI) (AID 2282989); conditions: HepG2 cis-regulatory reporter, NFI response element transcription; actives raise or lower the signal
How it was run: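 Reporter transcripts were measured by RT-PCR with fluorescent primer extension and capillary electrophoresis 24 h post-treatment. HepG2 cells carried transiently transfected cis-regulated reporter constructs reporting endogenous factor activity; gain or loss fitted against DMSO baseline.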

[3] = biological target: Myc proto-oncogene protein (Homo sapiens) (UniProt P01106); assay: ATG_Myc_CIS: Attagene CIS-FACTORIAL HepG2 Assay for human Myelocytomatosis (Myc) Proto-Oncogene Transcription Factor (AID 2282990); conditions: HepG2, Attagene cis-reporter transcription factor activity; actives raise or lower the signal
How it was run: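 Transiently transfected HepG2 cells bearing cis-promoter reporter units for endogenous transcription factors; 24 h exposure. Reporter mRNA measured by RT-PCR, 6-FAM primer extension, HpaI cut and capillary electrophoresis; bidirectional fit relative to DMSO.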

[4] = ATG_NF_kB_CIS: Attagene CIS-FACTORIAL HepG2 Assay for human Nuclear Factor Kappa B (NF-kB) (AID 2282991); conditions: HepG2 Attagene cis-factorial NF-kB reporter mRNA; actives raise or lower the signal
How it was run: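 Transient MRTU transfection of human HepG2 liver cells → 24 h chemical exposure → total RNA, oligo(dT) RT → PCR, 6-FAM primer extension, HpaI digest 2 h 37 C → CE fragment analysis. Bidirectional fitting, DMSO negative control.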

[5] = ATG_NRF2_ARE_CIS: Attagene CIS-FACTORIAL HepG2 Assay for human Nuclear Factor Erythroid 2 Related Factor 2 (NFR2) response to Antioxidant Response Elements (ARE) (AID 2282992); conditions: HepG2 Attagene ARE/NRF2 reporter, transcription factor activity; actives raise or lower the signal;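 on AC50: reporter mRNA level measured by RT-PCR and capillary electrophoresis fluorescence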
How it was run: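 HepG2 cells transiently transfected with multiplexed cis-element reporter constructs, 24 h after chemical dosing; reporter mRNA quantified by RT-PCR, fluorescent primer extension, HpaI digestion and capillary electrophoresis. Bidirectional fit relative to DMSO.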

[6] = biological target: Cellular tumor antigen p53 (Homo sapiens) (UniProt P04637); assay: ATG_p53_CIS: Attagene CIS-FACTORIAL HepG2 Assay for human p53 Transcription Factor (AID 2282994); conditions: HepG2 p53 cis-element reporter, Attagene mRNA; actives raise or lower the signal
How it was run: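 HepG2 cells transiently transfected with cis-regulated multiple reporter transcription units, dosed 24 h. Reporter mRNA measured by RT-PCR, 6-FAM primer extension, HpaI digestion and capillary electrophoresis; bidirectional fit relative to DMSO.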

[7] = ATG_Oct_MLP_CIS: Attagene CIS-FACTORIAL HepG2 Assay for human Octamer-Binding Transcription Factor (Oct) (AID 2282993); conditions: HepG2 Attagene cis-factorial Oct reporter, mRNA; actives raise or lower the signal
How it was run: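 Readout is reporter transcript level from RT-PCR with fluorescent primer extension and capillary electrophoresis, fitted in both directions against DMSO. Transfected HepG2 reporter units report endogenous factor activity after 24 h dosing.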

[8] = BSK_3C_TissueFactor: BioMAP Diversity Plus: 3C Assay for Tissue Factor Biomarker Activity (AID 2282997); conditions: BioMAP 3C HUVEC, tissue factor biomarker readout; actives raise or lower the signal
How it was run: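 ELISA read-out of Tissue Factor levels on human umbilical vein endothelium collected 24 h after chemical dosing. Gain or loss of signal was fitted relative to DMSO.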

[9] = BSK_3C_uPAR: BioMAP Diversity Plus: 3C Assay for Urokinase-type plasminogen activator receptor (uPAR) Biomarker Activity (AID 2282998); conditions: BioMAP 3C HUVEC, uPAR biomarker ELISA; actives raise or lower the signal
How it was run: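 Cell-surface uPAR on HUVEC (3C system) read by ELISA at 24 h post-treatment, with DMSO as baseline and fitting in both directions. Parallel cultures stained with SRB to flag overt cytotoxicity.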

[10] = BSK_3C_VCAM1: BioMAP Diversity Plus: 3C Assay for Vascular cell adhesion molecule 1 (VCAM1) Biomarker Activity (AID 2282999); conditions: BioMAP 3C HUVEC, VCAM1 ELISA, cytokine-stimulated; actives raise or lower the signal
How it was run: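 Human umbilical vein endothelial cells (3C system), biomarker read by ELISA 24 h after dosing; bidirectional fit against DMSO baseline. Cytotoxicity tracked by SRB total-protein staining in parallel cultures at biomarker time.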

Measured: AC50

Chain of Cellular tumor antigen p53 (Homo sapiens) (P04637 whole entry, looked up): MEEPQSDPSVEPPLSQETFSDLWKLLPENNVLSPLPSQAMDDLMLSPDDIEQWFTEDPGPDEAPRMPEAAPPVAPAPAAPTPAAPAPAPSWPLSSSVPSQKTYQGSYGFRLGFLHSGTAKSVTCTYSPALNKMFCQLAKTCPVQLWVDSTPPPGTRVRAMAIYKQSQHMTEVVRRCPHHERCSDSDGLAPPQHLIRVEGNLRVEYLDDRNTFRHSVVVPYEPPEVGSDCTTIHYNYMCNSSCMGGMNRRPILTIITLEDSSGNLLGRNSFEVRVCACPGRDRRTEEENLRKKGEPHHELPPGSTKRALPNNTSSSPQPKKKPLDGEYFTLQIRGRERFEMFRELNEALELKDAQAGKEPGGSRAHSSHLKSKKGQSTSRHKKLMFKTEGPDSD
Chain of Myc proto-oncogene protein (Homo sapiens) (P01106 whole entry, looked up): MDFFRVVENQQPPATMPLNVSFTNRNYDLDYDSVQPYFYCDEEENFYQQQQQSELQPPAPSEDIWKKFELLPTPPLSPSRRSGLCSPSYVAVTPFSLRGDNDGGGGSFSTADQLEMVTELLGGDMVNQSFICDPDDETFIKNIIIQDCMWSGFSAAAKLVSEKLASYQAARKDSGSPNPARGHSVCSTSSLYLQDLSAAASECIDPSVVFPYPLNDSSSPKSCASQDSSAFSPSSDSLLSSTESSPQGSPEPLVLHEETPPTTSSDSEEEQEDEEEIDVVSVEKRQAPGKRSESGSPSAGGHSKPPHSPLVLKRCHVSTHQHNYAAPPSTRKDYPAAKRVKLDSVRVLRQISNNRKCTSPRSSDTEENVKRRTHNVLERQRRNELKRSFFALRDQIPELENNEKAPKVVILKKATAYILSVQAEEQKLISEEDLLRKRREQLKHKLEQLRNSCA
Chain of Nuclear respiratory factor 1 (Homo sapiens) (Q16656 whole entry, looked up): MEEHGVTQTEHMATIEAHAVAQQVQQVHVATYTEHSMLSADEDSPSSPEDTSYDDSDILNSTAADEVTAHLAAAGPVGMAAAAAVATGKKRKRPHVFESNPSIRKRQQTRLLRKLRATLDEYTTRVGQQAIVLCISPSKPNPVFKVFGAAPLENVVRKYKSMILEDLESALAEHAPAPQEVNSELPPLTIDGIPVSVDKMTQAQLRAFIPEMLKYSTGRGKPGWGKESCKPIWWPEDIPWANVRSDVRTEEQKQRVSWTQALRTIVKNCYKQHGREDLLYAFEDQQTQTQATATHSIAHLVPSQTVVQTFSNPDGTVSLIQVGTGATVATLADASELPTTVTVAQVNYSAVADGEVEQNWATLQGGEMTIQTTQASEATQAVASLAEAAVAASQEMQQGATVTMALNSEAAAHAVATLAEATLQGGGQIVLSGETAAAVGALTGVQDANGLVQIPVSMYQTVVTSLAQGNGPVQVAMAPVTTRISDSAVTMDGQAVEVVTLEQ

CCCCCCCCCCCCc1ccc(O)cc1
inactive: [1] | [2] | [3] | [4] | [5] | [6]

c1ccc2sc(SSN3CCOCC3)nc2c1
active: [1] 100 µM | [2] 75 µM | [3] 76.3 µM | [5] 48.8 µM | [7] 100 µM | [8] 9.51 µM | [9] 4.34 µM | [10] 8.13 µM
inactive: [4]

COC(Cc1ccccc1)OC
inactive: [1] | [2] | [3] | [5] | [7]

CN(C)c1ccc2nc3ccc(=[N+](C)C)cc-3sc2c1
active: [1] 15 µM | [5] 2.2 µM
inactive: [2] | [3] | [7] | [6]

CC1CCC(=O)C1=O (centres undefined)
inactive: [1] | [2] | [3] | [5] | [7]

Cn1ccnc1
inactive: [1] | [2] | [3] | [5] | [7] | [6]

CC(Cl)COP(=O)(OCC(C)Cl)OCC(C)Cl (centres undefined)
not listed: [7] | [8]
inactive: all other assays above

COC(OC)(C(=O)c1ccccc1)c1ccccc1
not listed: [6] | [8]
inactive: all other assays above

COC(=O)c1ccc(C(=O)OC)c(C(=O)OC)c1
inactive: [1] | [2] | [3] | [5] | [7]

C=C[Si](OCCOC)(OCCOC)OCCOC
inactive: [1] | [2] | [3] | [5] | [7] | [6]

C[Si](C)(C)N[Si](C)(C)C
inactive: [1] | [2] | [3] | [5] | [7] | [6]

Fc1ccc(Br)cc1
not listed: [8]
inactive: all other assays above

CCCCCCCO
not listed: [6] | [7]
inactive: all other assays above

COC(=O)C=Cc1ccccc1
inactive: [1] | [2] | [3] | [5] | [7]

CCN1CCCC1=O
inactive: [1] | [2] | [3] | [4] | [5] | [6]

N#Cc1ccc(C2CCCc3cncn32)cc1 (centres undefined)
inactive: [1] | [2] | [3] | [5] | [7] | [6]
